Compound activity deposited in PubChem BioAssay by National Center for Advancing Translational Sciences (NCATS).
The list is not random: actives were taken first. Their share in the collection is about 6.1%.
D1 antag = Antagonist of Human D 1 Dopamine Receptor: qHTS | HEK293 TREx D1 cells, calcium flux, dopamine EC80; active compounds read low | activity change, negative = inhibition, % at 10 µM | 360,000 compounds, 3.2% hits | AID 504652, 2011; in the data active means activity change below about -30%; further: on the % scale 0 is the no-effect control and ±100 the full control effect
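HEK293 T-REx cells expressing inducible, force-coupled D1 receptor; no-wash Ca dye, 30–90 min RT. Cmpd → 180 s read at 1 Hz → EC80 DA → 180 s read.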
D1 potentiator = Potentiators of Human D1 Dopamine Receptor: qHTS | D(1A) dopamine receptor (Homo sapiens), P21728 | HEK293 TREx D1 cells, calcium flux, dopamine EC20 potentiation | potentiation, % at 10 µM | 360,000 compounds, 0.036% hits | AID 504651, 2011; in the data active means potentiation above about 30%; further: 0% is about no effect
D1 ag = Allosteric Agonists of the Human D1 Dopamine Receptor: qHTS; activation, % at 2 µM; 360,000 compounds, 1% hits; D(1A) dopamine receptor (Homo sapiens), P21728; HEK293 T-REx D1 cells, calcium flux, agonist mode; in the data active means activation above about 30%; further: 0% is about no effect
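Agonism was scored from calcium flux recorded over 180 s (1 read/s) after pintool compound addition, following a 10-cycle baseline. Cells were inducible force-coupled HEK293 TREx D1, plated overnight at 30 C and loaded with no-wash calcium dye.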
DRD3 antagonist = qHTS of D3 Dopamine Receptor Antagonist: qHTS; AID 652054, 2013; D(3) dopamine receptor (Homo sapiens), P35462; 360,000 compounds, 2.5% hits; D3R cells, DiscoveRx beta-arrestin luminescence, antagonist mode; active compounds read low; max response, negative = inhibition, %; in the data active means max response below about -50%; inconclusive means no clear call, values can overlap the other calls; further: on the % scale 0 is the no-effect control and ±100 the full control effect
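Cells plated overnight at 1500 cells/well, then exposed to library compounds with dopamine controls for 90 minutes at 37 degrees C. DiscoveRx reagent added for 30–60 minutes at room temperature; luminescence read, quantitative HTS format.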
DRD3 agonist = qHTS of D3 Dopamine Receptor Agonist: qHTS. D3R DiscoveRx beta-arrestin cells, luminescence, 90 min. D(3) dopamine receptor (Homo sapiens), P35462. max activation, %. 410,000 compounds, 0.58% hits; in the data active means max activation above about 30%; further: 0% is about no effect
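Agonist-mode cell screen: cells plated at 1500/well and incubated overnight at 37 °C, then exposed to library compounds for 90 min at 37 °C. Detection reagent was added for 30–60 min at room temperature, and luminescence was read.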
ERG-DNA inh = qHTS for Small Molecule Inhibitors of the ERG Ets/DNA interaction; Transcriptional regulator ERG (Homo sapiens), P11308; fluorescence polarization, His-ERG Ets domain / labelled DNA; Potency, µM (series often up to 76.9 µM), for inactives: at the top dose FP activity, negative = inhibition, hits mostly inhibitors; 370,000 compounds, 0.028% hits; AID 624246, 2012; active means well fitted inhibition curve with a large enough effect in the polarisation, with a control signal flat; inconclusive means small, poorly fitted or top-dose-only effect, or effect the other way, or a change in a side signal; inactive means no such curve, though single readings can be large or run the other way; the % refers to the polarisation;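 further: polarization taken with two DNA probes labelled with fluorescein and Texas red; potency means the concentration at half of the fitted maximal effect; % of control where 0% means no effect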
Target sequence (P11308 whole entry, looked up, the tested form may be a part): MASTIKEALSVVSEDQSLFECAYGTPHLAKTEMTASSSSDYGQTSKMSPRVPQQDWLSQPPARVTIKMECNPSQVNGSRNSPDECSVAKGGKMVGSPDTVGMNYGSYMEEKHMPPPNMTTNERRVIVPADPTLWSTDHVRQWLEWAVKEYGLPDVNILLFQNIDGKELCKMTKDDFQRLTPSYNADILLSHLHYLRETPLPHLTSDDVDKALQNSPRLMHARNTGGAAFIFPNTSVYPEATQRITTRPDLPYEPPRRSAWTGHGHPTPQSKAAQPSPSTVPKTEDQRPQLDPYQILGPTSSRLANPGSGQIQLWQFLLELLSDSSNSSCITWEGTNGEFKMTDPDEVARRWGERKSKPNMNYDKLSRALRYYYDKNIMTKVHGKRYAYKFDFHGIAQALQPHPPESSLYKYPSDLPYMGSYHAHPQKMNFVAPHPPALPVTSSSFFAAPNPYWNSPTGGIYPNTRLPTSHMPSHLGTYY
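His-tagged ERG Ets domain (1 uM in the protein solution; 300mM KCl, 50mM Tris-HCl, 1mM EDTA, 1mM DTT, pH 7.5) received compound, then a probe mix of 5 nM fluorescein-DNA and 100nM Texas-615-DNA. Fluorescence polarization was read for both dyes.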
Starred values were filed as active, the others as inactive; ? = inconclusive; . = not tested or not shown.

SMILES | D1 antag | D1 potentiator | D1 ag | DRD3 antagonist | DRD3 agonist | ERG-DNA inh
O=C(NN=Cc1ccc(O)cc1)C(=O)NN=Cc1ccc(O)cc1 | . | . | . | 2.8 | 12.6 | -1.7%
N=C1/C(=C/c2ccco2)C(=O)N=C2SC(CC(=O)N3CCCC3)=NN12 | -3.8 | -6.8 | 2.2 | -11.3 | 0.1 | -6.7%
CN(C)C(=O)N(CCCN1CCOCC1)Cc1cccc2ccccc12 | -48.9* | -14.3 | 1.5 | 8.3 | -3.3 | 4.7%
O=C(C1=NOC2(C1)C(=O)Nc1ccccc12)N1CCOCC1 (stereo not given) | . | . | . | 0.0 | 3.6 | .
O=C(NC(NC(=S)Nc1ccccc1Cl)C(Cl)(Cl)Cl)c1cccc(Cl)c1 (stereo not given) | -13.4 | -10.9 | 9.6 | ? | -4.1 | .
Cn1c(=O)c(C(=O)NNC(=O)c2cccc(Cl)c2)c(O)c2ccccc21 | 0.3 | -1.4 | 2.0 | 3.3 | 7.2 | -9.3%
O=C(Nc1cccc(C(=O)N2CCCC2)c1)C1CCCC1 | . | . | . | 14.4 | 5.5 | -13.7%
O=C(OCC(O)COc1ccccc1)c1ccc([N+](=O)[O-])cc1 (stereo not given) | -19.5 | -0.1 | 4.7 | 27.2 | -6.0 | 8.5%
COc1ccc(CNc2ncc(-c3ccccc3)n2C)c2ccccc12 | -4.6 | -7.6 | 9.7 | -8.9 | -7.8 | 9.3%
COc1ccc(CCNC(=O)CCn2c(=O)oc3ccccc32)cc1 | 3.1 | -4.2 | 1.4 | 16.7 | 2.8 | 1.1%
CN1CC[C@]2(CCN3CCc4c(oc5ccccc45)[C@@H]3C2)N(C)C1=O | -10.2 | -5.2 | -1.0 | -57.9* | -42.7 | -12.6%
Cc1ccc(Cl)cc1NC(=O)Nc1nnc(N(C)Cc2ccccc2)s1 | -8.3 | -1.9 | 0.5 | . | -7.6 | -0.3%
Cc1ccccc1NC(=O)c1cccc(N2C(=O)C3CCCCC3C2=O)c1 (stereo not given) | -30.2* | 1.4 | 11.1 | 2.7 | 13.6 | -1.6%
CCOCCCNC(=S)N1CCN(c2nc(-c3ccc(F)cc3)cs2)CC1 | -31.5* | -8.6 | 5.5 | 27.5 | 8.7 | 6.1%
O=C(C1CCN(S(=O)(=O)c2ccccc2)CC1)N1CCc2ccccc21 | 7.6 | -2.4 | 332.6* | 7.5 | 1.2 | -6.0%
Nc1cccc(-c2cn3cccnc3n2)c1 | -30.1* | 4.9 | 4.3 | 1.4 | -1.7 | 3.3%
CCc1nn(CC(=O)NCc2ccccc2)c(=O)c2cccn12 | -18.2 | -5.0 | 3.8 | . | 4.1 | 1.7%
C/C(=N\NC(=O)c1c[nH]c2ccccc12)c1ccc(C)o1 | -66.1* | -4.8 | 0.4 | -8.1 | 5.8 | 3.9%
CCN(CC)CCOc1cccc(C(C)C)c1 | -2.8 | -3.8 | 1.2 | -10.8 | -22.5 | 2.8%
Cc1ccc(CN(CC(=O)NC(C)(C)C)C(=O)CNC(=O)c2cccs2)cc1 | -5.5 | 1.4 | 2.1 | 10.5 | 6.4 | 2.9%
COc1ccc(CNc2nc(-c3ccc(OC)c(OC)c3)cc(C(F)(F)F)n2)cc1 | 2.0 | -1.2 | 2.7 | . | 8.2 | -6.2%
O=C(O)CCCN1C(=O)C2C3CCC(C3)C2C1=O (stereo not given) | . | . | . | -73.4* | 3.1 | .
CC(C)(C)OC(=O)CN1c2cccc3cccc(c23)S1(=O)=O | 5.0 | -3.1 | 3.9 | 0.5 | -1.0 | -8.8%
CCOc1ccccc1NC(=O)COC(=O)CN(C)S(=O)(=O)c1ccc(C)cc1 | -45.1* | -7.5 | 25.0 | 21.0 | -2.7 | 2.4%
Cc1cccc(C(=O)NCC(=O)OCc2nnc(-c3ccccc3)o2)c1 | -9.4 | -6.2 | 1.6 | -0.7 | -2.9 | 11.3%
SMILES | D1 antag | D1 potentiator | D1 ag | DRD3 antagonist | DRD3 agonist | ERG-DNA inh
COc1cccc(CNC(=O)CCC2CCCN(C(=O)c3ccc(C)nc3)C2)c1 (stereo not given) | -3.4 | 0.4 | 1.2 | 8.6 | 12.3 | 9.8%
CC1CC(C)CN(CCCNC(=O)c2cc3c(s2)-c2ccccc2OC3)C1 (stereo not given) | 1.0 | -1.9 | 7.3 | -19.3 | -2.9 | 3.0%
COc1cccc(NC(=O)CSC2=C(C#N)C(c3ccco3)C3=C(CCCC3=O)N2)c1 (stereo not given) | -1.6 | -3.3 | 2.1 | -13.2 | -7.9 | -3.6%
CC(CCc1ccccc1)NC(=O)CN(C)Cc1ccccc1F (stereo not given) | 8.6 | -3.6 | 1.9 | -0.9 | 41.2* | -14.9%
O=C(O)CCN(CCC(=O)O)c1ccccc1 | -92.7* | -3.7 | 1.5 | 1.1 | 3.2 | -3.7%
CCC(C)c1ccccc1NC(=S)Nc1cccnc1 (stereo not given) | -12.9 | -1.1 | 3.5 | ? | 8.6 | 7.1%
CN1CCN(C(c2ccc(C(F)(F)F)cc2)c2cc(Cl)c3cccnc3c2O)CC1 (stereo not given) | -4.4 | 9.2 | 14.2 | . | . | .
CC1CCN(CCOc2cccc(Br)c2)CC1 | -4.1 | -9.3 | 5.1 | -75.4* | 3.2 | 13.6%
Cc1onc(-c2ccccc2Cl)c1C(=O)Nc1nnc(-c2cccc([N+](=O)[O-])c2)s1 | 39.3 | 14.6 | 41.2* | 20.4 | 3.8 | 0.0%
COc1ccc(CCNC(=O)c2cc(-c3cccs3)on2)cc1OC | -6.0 | -5.1 | 7.8 | 14.5 | 36.2* | -5.9%
O=C(COC(=O)c1cc(S(=O)(=O)N2CCc3ccccc3C2)ccc1Cl)NCc1ccco1 | 7.6 | -0.8 | 2.9 | -55.0* | -4.2 | -2.1%
CCN(CC)C(C(=O)Nc1ccc(C(C)C)cc1)c1ccc2c(c1)OCO2 (stereo not given) | 12.6 | 11.3 | 4.1 | -54.1* | 0.6 | -6.9%
Cn1c2ccccc2c2ncn(CCC3=CCCCC3)c(=O)c21 | 10.5 | 1.8 | 3.7 | 3.1 | 0.8 | 0.7%
Cc1nc2c(C(=O)N3CCN(C)CC3)cnn2c(C)c1Cc1ccc(Cl)cc1 | -15.1 | -0.1 | 1.4 | -74.8* | -36.9 | 6.1%
CC/C=C(/NC(C)=O)c1ccccc1 | . | -6.8 | 1.3 | 20.2 | -1.7 | -2.7%
Cn1c(=O)oc2cc(S(=O)(=O)N3CCC(C(=O)NCC4COc5ccccc5O4)CC3)ccc21 (stereo not given) | -34.6* | -7.1 | 0.7 | 3.1 | 1.4 | -9.2%
CC1(c2ccc([N+](=O)[O-])cc2)NC(=O)N(CC(=O)c2ccc3c(c2)OCO3)C1=O (stereo not given) | -6.8 | 5.5 | 34.1* | 4.8 | -4.3 | 7.7%
Nc1nnnn1/N=C/C(Br)=C/c1ccccc1 | -5.5 | -3.8 | 1.9 | -99.9* | -13.5 | -15.7%
O=C(CN1C(=O)c2ccccc2C1=O)N1CCN(c2ccccn2)CC1 | -30.3* | -0.1 | 1.1 | 20.6 | -4.2 | 4.0%
CC(C)C(NS(=O)(=O)c1ccccc1)C(=O)N1CCCC1 (stereo not given) | 3.4 | -7.5 | 0.8 | -13.6 | -6.2 | -3.9%
